# Shown are actives, neighbours in structure and some others; about 6.3% of the full set was active somewhere.
# VP16 counter: inhibits Gal4-VP16 luciferase reporter, ROR gamma counter-screen | 3.5% of 310,000 active | AID 2546 | Potency, µM (titrated, usually from 53.6 µM), most hits filed as inhibitors | Drosophila S2 Gal4-VP16 UAS-luciferase, luminescence, 20 h;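 further: Gal4-VP16 expression switched on by copper sulfate through the metallothionein promoter; nearly all actives have a fitted effect of over 50% in size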
# TGFb inhibitor: inhibitors of TGF-b signaling; Potency, µM (doses to about 46.1 µM), hits mostly inhibitors; HepG2 CAGA-GFP TGF-b/SMAD3 reporter, GFP fluorescence, 18 h; TGF-beta stimulated, 500 pg/mL final; AID 588855; 1.2% of 410,000 active; further: nearly all actives have a fitted effect of over 65% in size
#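 GFP signal (ex488/em500-530) from TGF-beta-stimulated HEPG2 CAGA-GFP cells, 500 pg/mL final, 18 h at 37 degrees C in DMEM plus 1% FBS, normalized to unstimulated and DMSO-stimulated controls.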
# ATXN viability: viability counter-screen for ATXN expression inhibitors. S2 cells (HEK-293 line with an ATXN2-luciferase reporter) viability, CellTiter-Fluor protease fluorescence, 24 h. Potency, µM (highest dose often 56.7 µM), actives largely listed as cytotoxic. 0.49% of 400,000 active; further: nearly all actives have a fitted effect of over 40% in size
# RORg inh: ROR gamma (mouse) transcription inhibition. 5.4% of 310,000 active. Potency, µM (doses to about 53.6 µM), hits mostly inhibitors. Drosophila S2 Gal4-RORgamma UAS-luciferase reporter, 20 h. P51450; further: nearly all actives have a fitted effect of over 60% in size
# Target sequence (P51450 whole entry, looked up, the tested form may be a part): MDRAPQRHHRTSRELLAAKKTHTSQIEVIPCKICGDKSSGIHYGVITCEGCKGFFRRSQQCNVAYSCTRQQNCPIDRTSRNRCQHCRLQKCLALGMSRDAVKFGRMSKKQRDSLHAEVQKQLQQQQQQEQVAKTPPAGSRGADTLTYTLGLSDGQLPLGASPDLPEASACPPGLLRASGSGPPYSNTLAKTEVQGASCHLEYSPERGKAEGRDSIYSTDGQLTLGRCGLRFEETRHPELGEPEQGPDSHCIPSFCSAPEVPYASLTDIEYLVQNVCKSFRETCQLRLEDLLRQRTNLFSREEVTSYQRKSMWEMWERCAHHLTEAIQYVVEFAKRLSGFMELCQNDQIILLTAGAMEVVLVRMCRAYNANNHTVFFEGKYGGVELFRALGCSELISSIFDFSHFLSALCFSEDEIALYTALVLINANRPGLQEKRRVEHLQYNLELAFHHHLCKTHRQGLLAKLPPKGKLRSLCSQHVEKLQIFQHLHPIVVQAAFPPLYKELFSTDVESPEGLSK
#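 A Gal4/UAS one-hybrid system in insect cells: metallothionein-promoter Gal4–ROR gamma fusion plus Photinus luciferase reporter. Copper sulfate 700 uM final, 20 hr ambient incubation, luminescent detection after 10 min with reagent.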
# ATXN2 expr inh: ATXN2 expression inhibition. Potency, µM (highest dose often 57 µM), usual class: inhibitors. 0.72% of 360,000 active. HEK-293 ATXN2-luciferase reporter, luminescence, 24 h; further: nearly all actives have a fitted effect of over 55% in size
#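 qHTS (up to 57 uM final) was run with 24 h compound exposure of reporter cells at 37 °C. Each well was multiplexed: SteadyGlo luminescence measured ATXN2-luciferase expression after a fluorogenic Gly-Phe-AFC viability readout (25 uM final).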
# HepG2 viability: counter-screen for TGF-b inhibitors: cytotoxicity in HepG2 cells; HepG2 CAGA-GFP viability, ATP luminescence, 18 h; Potency, µM (top dose mostly 46.1 µM), actives largely listed as cytotoxic; 0.76% of 410,000 active; AID 588856
#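 CellTiter-Glo luminescence gave cytotoxicity after 18 hours at 37 degrees C. The cells were HepG2 CAGA-GFP in 1% FBS DMEM, stimulated with 500 pg/mL TGF-beta after compound addition. %Activity was normalised to no-cell wells (complete cell-killing) and DMSO (no toxicity), and curves were fitted and classified.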
# A number is an active result; 0 = inactive; ? = inconclusive; - = not tested or not shown; [ ] = dose if it differs, or a comment. The call rests on the fitted dose curve; in most records, active means well fitted curve in the direction sought with a large enough effect; inconclusive means small, poorly fitted or top-dose-only effect, or another doubt; inactive means no such curve, though single readings can be large; an effect the other way counts as inactive or inconclusive.
SMILES,VP16 counter,TGFb inhibitor,ATXN viability,RORg inh,ATXN2 expr inh,HepG2 viability
COc1cccc2c1OC[C@@H](CO)[C@H]2N(C)C(=O)Nc1ccccc1,0,0,0,0,0,0
CC(C)CC(=O)NC(Nc1ccccc1F)C(Cl)(Cl)Cl (configuration not stated),0,0,0,0,0,0
O=C(COc1ccc2ccccc2c1Br)N1CCCCC1,0,0,0,0,0,0
NS(=O)(=O)c1cccc(NC(=O)c2cccc(N3C(=O)c4ccccc4C3=O)c2)c1,-,0,0,-,0,0
O=C(NCc1cccnc1)c1ccc(COc2ccc3c(c2)CCC3)o1,20µM,?,?,0,?,0
COc1ccccc1NC(=O)CSc1nnnn1-c1ccccc1OC,0,0,0,?,0,0
Nc1ncn(C(=S)Nc2ccccc2)n1,-,8.9µM,?,-,?,0
COc1cccc(/C=N/N=C(\N)c2nonc2N)c1O,0.63µM,0,0,0.1µM,0,0
CCOCCCNC(=O)C(c1ccc(C)cc1)N(Cc1ccc2c(c1)OCO2)C(=O)c1ccccc1O (configuration not stated),-,0,0,-,0,0
COc1cc(OC)cc(-c2nc3ccccc3c(=O)n2OC(=O)c2ccccc2C)c1,?,?,0,13µM,-,0
Cn1nnc(NC(=S)NC(=O)c2cc(Cl)ccc2Cl)n1,2µM,?,0,0.79µM,0,0
O=C(Nc1ccc(F)c(F)c1)c1ccc(=O)n(Cc2ccc(F)cc2)c1,-,0,0,-,0,0
Cc1nnc(C)n1/N=C/c1cc(Br)cc(Br)c1O,?,0,0,?,0,0
COc1cccc(/C=N/NC(=S)Nc2cccnc2)c1,3.2µM,0,0,2.5µM,0,0
Cc1cc(NC(=O)COC(=O)C2CCN(S(=O)(=O)c3c(Cl)cccc3Cl)CC2)no1,0,0,0,5.01µM,0,0
Cc1ccc(/C=N/NC(=O)C2COc3ccccc3O2)s1 (configuration not stated),-,0,?,-,0,0
C/C(=N\NC(=O)c1ccccc1O)c1c(O)cc(C)oc1=O,2.51µM,?,0,0.891µM,0,0
O=S(=O)(c1ccc(Br)cc1)c1cnc2ccccc2n1,?,0,0,11µM,0,0
Fc1cccc(NC(=S)NCCc2ccccc2)c1,?,0,0,3.16µM,0,0
CC(C)C[C@H](N)c1cn([C@@H](CCCCN)C(=O)N2CCNCC2)nn1,0,?,?,0,1.58µM,0
Brc1ccccc1OCCOc1cccc2cccnc12,0,0,0,?,0,0
O=C(CCCOc1ccccc1)N1CCCCC1,0,0,0,0,11µM,0
S=C1NCN(Cc2ccco2)CN1c1cccc2ccccc12,?,0,0,5.01µM,0,0
C[n+]1ccc(/C=C/c2ccc(F)cc2)c2ccccc21,-,0,-,-,-,0
CCOC(=O)c1nnc(-c2ccccc2)nc1Sc1ccccc1Cl,?,?,?,0,?,0
SMILES,VP16 counter,TGFb inhibitor,ATXN viability,RORg inh,ATXN2 expr inh,HepG2 viability
CCC[C@@H]1C[C@@]1(CCC)C(NC(=O)OCc1ccccc1)c1ccc(-c2ccccc2)cc1 (some centres not stated),0,-,-,0,-,-
CCOC(=O)C1CCN(C(=S)Nc2ccc(CC)cc2)CC1,?,0,0,11.2µM,0,0
Cn1c(=O)c([N+](=O)[O-])c(NCCCn2ccnc2)c2ccccc21,0,0,0,0,0,0
C[C@H](NC(=O)c1[nH]cnc1C(=O)Nc1ccccc1)c1ccccc1,-,?,?,-,?,0
CCCCN(C)CCCNC(=O)CN1C(=O)COc2ccc(S(=O)(=O)N3CCC(C)CC3)cc21,-,0,?,-,0,0
c1ccc(CNCCCNCCCCNCCCNCc2ccccc2)cc1,-,?,?,-,28µM,7.9µM
Cc1ccc2nc(Nc3nc(-c4ccccc4)cc(=O)[nH]3)nc(C)c2c1,13µM,?,0,?,0,0
Oc1c(/C=N/Nc2cccc3cccnc23)ccc2ccccc12,?,?,0,13µM,0,0
O=c1c2ccccc2nc(N/N=C/c2ccc(O)cc2)n1O,0,0,0,11.2µM,0,0
COc1ccccc1-c1csc(C(NC(C)=O)c2ccccc2)n1 (configuration not stated),-,0,0,-,0,0
CNCc1ccccc1Sc1cccc(O)c1,0,0,0,0,0,0
Cc1nc2sc(C(N)=O)c(N)c2c2c1CCCC2,0,?,0,5.6µM,0,20µM
COc1ccc(CCC(=O)NC2CC(=O)N(c3ccc(OC)cc3)C2)cc1 (configuration not stated),-,0,-,-,-,0
CCN(CC)S(=O)(=O)c1ccc(N/N=C/c2cc(OC)ccc2O)nc1,11.2µM,0,0,4.47µM,3.16µM,0
CCOc1ccc(C(C)=O)cc1CN1c2ccc(S(N)(=O)=O)cc2CC1C (configuration not stated),0,0,0,0,0,0
CN1CCN(C2=C(Cl)C(=O)c3ccccc3C2=O)CC1,-,?,-,-,24µM,10µM
CC(C)N1CCc2c(sc(NC(=O)c3ccc(S(=O)(=O)N(C)C4CCCCC4)cc3)c2C(N)=O)C1,-,?,-,-,-,0
CCCNS(=O)(=O)c1cc(-c2nnc3c4ccccc4c(C)nn23)ccc1OC,-,0,-,-,-,0
COc1ccc(Oc2cn[nH]c2-c2ccc(OCC(=O)NN)cc2O)cc1,0,0,0,0,0,0
COc1cc(C(=O)N(C(C)C)C2CCCCC2)cc(OC)c1OC,-,0,?,-,-,0
COc1cc(N(C)C)cc(CN(C)CCc2ccc([N+](=O)[O-])cc2)c1O,0,-,-,?,-,-
COc1ccccc1NS(=O)(=O)c1ccc(NN=C2CCCC2)c([N+](=O)[O-])c1,17.8µM,?,?,?,0,0
CC1=C(C)CS(=O)N(c2ccc(S(N)(=O)=O)cc2)C1 (configuration not stated),4.5µM,0,0,3.5µM,0,0
COCCNC(=O)C1(C)CCCN(Cc2cc(-c3ccccc3)n(C)n2)C1 (configuration not stated),-,0,0,-,0,0

# Compound activity deposited in PubChem BioAssay by National Center for Advancing Translational Sciences (NCATS).
